Source: PubChem
LGR2 inh: inhibitors of bursicon-induced LGR2 CRE-luciferase signal, primary screen, cell-based, HEK293, CRE-luciferase reporter, bursicon stimulation; Drosophila bursicon receptor LGR2 (rickets); bursicon-stimulated, 4 h; inhibition, % at 9.99 µM; 0.35% of 380,000 active;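 active = drop in luminescence signal, shown as inhibition above about 50% in the replicate tests, limit read from the data, passing the limit was not always enough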;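 also: agonist challenge used bursicon conditioned medium at about half maximal strength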
MITF TRPM1 HTS: activators of MITF-driven TRPM1 promoter reporter, primary screen, cell-based, SK-MEL-5, luciferase, single point. SK-MEL-5 TRPM1-promoter luciferase, 24 h; % of positive control, neutral wells = 0. activation, % at 12.5 µM. 0.75% of 300,000 active;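 active = mean activation of at least 80% with every replicate also reaching 80%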;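 also: 0% = neutral control wells and 100% = parthenolide positive control wells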
TROY signal inh: inhibitors of TROY-driven NF-kB signaling, primary screen, Q293 LMP1-TROYcd cells, NF-kB luciferase, uHTS. Q293 LMP1-TROYcd NF-kB luciferase reporter, 4 h. inhibition, % at 10 µM. 0.98% of 360,000 active. AID 1347056, 2019;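 active = compounds whose plate-normalised and pattern-corrected inhibition of the luciferase reporter signal at the single screening dose is 50% or more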
TWEAK Fn14 block: inhibitors of TWEAK-Fn14 signaling, primary screen, luciferase reporter cells, uHTS; TWEAK-stimulated Fn14 reporter cells, luciferase luminescence, 8 h; inhibition, % at 10 µM; 2% of 360,000 active; AID 1159606, 2016; in the data active = inhibition above about 50%
MITF TRPM1 inh: inhibitors of MITF-dependent TRPM1 promoter reporter, primary screen, cell-based, SK-MEL-5, single point, luciferase; AID 488899, 2010; inhibition, % at 12.5 µM; SK-MEL-5 TRPM1 promoter luciferase, 24 h; 0.83% of 330,000 active;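 active = mean inhibition across replicates of 60% or more, whatever share of single replicates reaches that level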
EBV LMP1 NFkB: EBV LMP1-driven NF-kappaB luciferase reporter inhibitors, primary screen, cell-based, luminescence, single point; LMP1-induced NF-kappaB luciferase reporter cells; inhibition, % at 12.5 µM; 0.69% of 350,000 active; in the data active = inhibition above about 41%;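 also: 0% = neutral control wells and 100% = reference inhibitor control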
* = called active by the depositor; u = inconclusive; x = no result given. Most compounds without a hit are left out; they make up all but 3% or so of the library.

SMILES | LGR2 inh | MITF TRPM1 HTS | TROY signal inh | TWEAK Fn14 block | MITF TRPM1 inh | EBV LMP1 NFkB
Cc1ccc(C)c(Cn2nnc(C(=O)Nc3ccc4c(c3)OCCO4)c2N)c1 | -24.6 | 84.6* | -47.4 | -6.6 | -80.3 | -30.6
COc1cccc(N2CCN(c3ncnc4c3cnn4-c3ccc(C)cc3C)CC2)c1 | u | -66.5 | 80.4* | 106.2* | 67.6* | 39.8
C[C@@H]1CN([C@@H](C)CO)C(=O)c2cccc(NC(=O)CCCCCC(=O)Nc3ccccc3N)c2O[C@@H]1CN(C)C(=O)NC1CCCCC1 | 0.6 | x | x | x | x | x
O=C(NCc1ccccc1)c1nc(S(=O)(=O)Cc2ccccc2)ncc1Cl | 3.3 | -47.6 | 69.5* | 81.5* | 48.6 | -14.1
CNc1ncnc(Sc2nc(N)nc3nc[nH]c23)c1[N+](=O)[O-] | 6.9 | x | 1.9 | 26.6 | 70.6* | -0.4
CCNC(=S)N(Cc1cccs1)Cc1cc2cc(OCC)ccc2[nH]c1=O | 4.4 | 5.5 | -17.3 | 76.0* | -3.5 | -1.2
Oc1c(CNc2ccccc2)cc(COCc2ccccc2)c2cccnc12 | 11.6 | -49.9 | 11.6 | 11.2 | 50.0 | 17.7
O=C(C[C@@H]1CC[C@@H]2NC[C@H](O)COC[C@H]2O1)NCc1ccc(Oc2ccccc2)cc1 | -2.0 | x | x | x | x | x
CC(C)COc1ccc(-c2nnc(-c3ccco3)o2)cc1 | x | 30.5 | -12.1 | 56.7* | -33.1 | 18.9
Cc1ccc(/C=C(\C#N)C(=O)Nc2ccccn2)o1 | -47.4 | 103.2* | -20.4 | 3.7 | -113.2 | -26.1
Cc1ccc(C(=O)O/N=C(\N)c2ccc(Br)cc2)cc1 | x | 88.7* | -9.0 | 2.8 | -83.1 | -35.3
O=C(N[C@@H]1CC[C@@H](CC(=O)N2CCc3ccccc3C2)O[C@H]1CO)C1CCOCC1 | 4.5 | x | x | x | x | x
Cc1cc(C(=O)NC2CC(C)(C)Cc3c2cnn3-c2ccccc2)n(C)n1 (centres undefined) | 18.8 | 3.0 | 25.5 | -17.9 | -0.3 | 4.3
Cc1nnc(N2CCCC(C(=O)NCc3cccc(F)c3)C2)c2nn(-c3ccccc3)c(C)c12 (centres undefined) | 16.1 | -25.6 | 15.3 | 6.9 | 29.6 | 6.9
C/C=C/c1ccc(OCCCNCC(C)O)c(OC)c1 (centres undefined) | x | 0.9 | x | 85.8* | 1.2 | 3.0
Oc1ccc(-c2nccc(-c3ccccn3)n2)cc1 | -112.9 | 100.9* | -42.2 | 7.3 | -93.5 | 10.6
CN1CCN(CCNC(=O)c2ccc3nc(-c4ccc(F)cc4)c(-c4ccc(F)cc4)nc3c2)CC1 | -2.0 | -90.0 | 10.3 | -29.9 | 89.4* | -5.1
CCCNC(=O)C[C@@H]1CC[C@H]2[C@@H](COC[C@@H](O)CN2C(=O)Nc2cccc(Cl)c2)O1 | -5.6 | x | x | x | x | x
O=C(N/N=C/c1ccc(OC(F)F)cc1)c1cccc(S(=O)(=O)N2CCOCC2)c1 | 7.0 | -4.1 | 9.8 | 70.6* | 6.4 | -6.7
O=C(CNC(=O)c1cccs1)c1ccc(Cl)cc1 | -54.4 | 130.1* | 8.2 | 23.4 | -122.0 | 4.6
CO[C@H]1CN(C)C(=O)c2ccc(NC(=O)C3CC3)cc2OC[C@H](C)N(Cc2ccc(F)cc2)C[C@@H]1C | -0.7 | x | x | x | x | x
c1csc(C2=Nn3c(nnc3-c3ccncc3)SC2)c1 | x | 14.8 | 47.4 | 68.7* | -12.6 | -1.0
NC(=S)NN=Cc1nccc2c(C(F)(F)F)cccc12 | 16.2 | x | 13.3 | 12.1 | x | 62.1*
CC=Cc1ccc2n(c1=O)C[C@H]1[C@H](CO)[C@@H](C(=O)NCCC)N(CC3CCCC3)[C@@H]21 (mixture of isomers) | 3.4 | x | x | x | x | x
COc1ccc(S(=O)(=O)N(C)C[C@H]2OCCCC[C@H](C)Oc3ccc(NC(=O)Nc4cccc5ccccc45)cc3C(=O)N([C@H](C)CO)C[C@H]2C)cc1 | 6.1 | x | x | x | x | x
SMILES | LGR2 inh | MITF TRPM1 HTS | TROY signal inh | TWEAK Fn14 block | MITF TRPM1 inh | EBV LMP1 NFkB
O=C(Nc1nc(-c2ccc(F)c(F)c2)cs1)C1=COCCO1 | -54.6 | 62.3 | -29.0 | -15.1 | -59.1 | -2.6
CCCNC(=O)C[C@H]1CC[C@@H]2[C@H](COc3ccc(NC(=O)c4ccccc4)cc3C(=O)N2C)O1 | -8.4 | x | x | x | x | x
O=S(=O)(c1cccs1)N1CCCc2cccc(O)c21 | x | 95.1* | -70.7 | -12.9 | -88.8 | -9.3
C=CCn1c(C)cc(C(=O)CSc2nc3ccccc3[nH]2)c1C | 59.5* | 0.7 | 25.3 | 80.3* | -0.7 | 24.3
O=C(C[C@@H]1C[C@H]2c3cc(NC(=O)NC4CCCC4)ccc3O[C@H]2[C@@H](CO)O1)NCc1cccnc1 | -9.6 | x | x | x | x | x
CN1C(=O)c2cc(NC(=O)Nc3cccc(Cl)c3)ccc2OC[C@@H]2O[C@H](CC(=O)O)CC[C@H]21 | -3.3 | x | x | x | x | x
COc1ccc(/C=C2/SC(=S)N(CCC(=O)O)C2=O)cc1 | -55.1 | -61.9 | 39.1 | 84.9* | 61.2* | 32.5
O=C(OCc1cccc(C(F)(F)F)c1)c1cc([N+](=O)[O-])ccc1N1CCOCC1 | 2.5 | 2.9 | -7.0 | -16.4 | -7.3 | 7.4
C[C@@H]1CN([C@@H](C)CO)C(=O)Cc2cc(NC(=O)Cc3cn(C)c4ccccc34)ccc2O[C@H]1CN(C)Cc1ccc(-c2ccccc2)cc1 | 6.2 | x | x | x | x | x
C[C@H]1C[C@H]2[C@@H]3CCC4=CC(=O)C=C[C@]4(C)[C@@]3(Cl)[C@@H](O)C[C@]2(C)[C@@]1(O)C(=O)CO | 2.9 | 23.5 | 19.6 | 1.8 | -23.6 | 0.9
O=C(NC(=S)Nc1ccc(F)cc1)c1ccc2c(c1)OCCO2 | -37.5 | 61.4 | 45.4 | 42.1 | -52.4 | -41.8
CC(C(=O)Nc1ccc2c(c1)OCCO2)n1nnc(-c2ccccc2)n1 (centres undefined) | 0.5 | 12.8 | 13.0 | 8.4 | -10.8 | 4.6
CCCNC(=O)Nc1ccc2c(c1)C(=O)N(C)[C@H]1CC[C@H](CC(=O)Nc3cc(F)ccc3F)O[C@@H]1CO2 | -6.2 | x | x | x | x | x
COc1ccc(CNC(=O)C[C@@H]2C[C@@H]3c4cc(NC(=O)CC5CC5)ccc4O[C@@H]3[C@@H](CO)O2)cc1 | -20.2 | x | x | x | x | x
O=C(Nc1nc2ccccc2s1)c1ccccc1 | -12.8 | -13.3 | 0.7 | 50.3* | 15.0 | -26.7
O=c1[nH]c(=O)n([C@H]2C[C@H](O)[C@@H](CO)O2)cc1C(F)(F)F | 0.2 | -7.9 | 7.1 | -22.1 | 12.9 | 45.7*
O=S(=O)(Cc1cc(Cl)nc(-c2ccncc2)n1)c1ccccc1 | 34.8 | -20.6 | 51.4* | -15.9 | 16.5 | 5.2
Clc1ccc(Nc2ncnc3ccc(Br)cc23)cc1 | 32.8 | -16.7 | 35.0 | 73.7* | 19.4 | 35.6
